Data reported in the supplement of paper PMC3150612.
± gives the standard deviation of the averaged measurements.

Assays:
Drosophila melanogaster [1] = test: olfactory response index (dipstick assay) (fraction of flies (RI; 1 aversion, 0.5 indifferent, 0 attraction)); higher = stronger aversion to the odorant; conditions: odorant concentration: 1% v/v, male
Drosophila melanogaster [2] = test: as above; conditions: odorant concentration: 1% v/v, female
[3] = genotype (tubulin-GAL4 x UAS-RNAi line; control = progenitor): A5
[4] = genotype (tubulin-GAL4 x UAS-RNAi line; control = progenitor): control
[5] = genotype (tubulin-GAL4 x UAS-RNAi line; control = progenitor): obp 18a
[6] = genotype (tubulin-GAL4 x UAS-RNAi line; control = progenitor): obp 22a
[7] = genotype (tubulin-GAL4 x UAS-RNAi line; control = progenitor): obp 28a
[8] = genotype (tubulin-GAL4 x UAS-RNAi line; control = progenitor): obp 56a
[9] = genotype (tubulin-GAL4 x UAS-RNAi line; control = progenitor): obp 56c
[10] = genotype (tubulin-GAL4 x UAS-RNAi line; control = progenitor): obp 56f
[11] = genotype (tubulin-GAL4 x UAS-RNAi line; control = progenitor): obp 57a
[12] = genotype (tubulin-GAL4 x UAS-RNAi line; control = progenitor): obp 57b
[13] = genotype (tubulin-GAL4 x UAS-RNAi line; control = progenitor): obp 58c
[14] = genotype (tubulin-GAL4 x UAS-RNAi line; control = progenitor): obp 59a
[15] = genotype (tubulin-GAL4 x UAS-RNAi line; control = progenitor): obp 83a
[16] = genotype (tubulin-GAL4 x UAS-RNAi line; control = progenitor): obp 83c
[17] = genotype (tubulin-GAL4 x UAS-RNAi line; control = progenitor): obp 93a
[18] = genotype (tubulin-GAL4 x UAS-RNAi line; control = progenitor): obp 99b
[19] = genotype (tubulin-GAL4 x UAS-RNAi line; control = progenitor): obp 56h
[20] = genotype (tubulin-GAL4 x UAS-RNAi line; control = progenitor): obp 58b

Compound	olfactory response index (Drosophila melanogaster [1]; [3])	olfactory response index (Drosophila melanogaster [1]; [4])	olfactory response index (Drosophila melanogaster [1]; [5])	olfactory response index (Drosophila melanogaster [1]; [6])	olfactory response index (Drosophila melanogaster [1]; [7])	olfactory response index (Drosophila melanogaster [1]; [8])	olfactory response index (Drosophila melanogaster [1]; [9])	olfactory response index (Drosophila melanogaster [1]; [10])	olfactory response index (Drosophila melanogaster [1]; [11])	olfactory response index (Drosophila melanogaster [1]; [12])	olfactory response index (Drosophila melanogaster [1]; [13])	olfactory response index (Drosophila melanogaster [1]; [14])	olfactory response index (Drosophila melanogaster [1]; [15])	olfactory response index (Drosophila melanogaster [1]; [16])	olfactory response index (Drosophila melanogaster [1]; [17])	olfactory response index (Drosophila melanogaster [1]; [18])	olfactory response index (Drosophila melanogaster [1]; [19])	olfactory response index (Drosophila melanogaster [2]; [3])	olfactory response index (Drosophila melanogaster [2]; [4])	olfactory response index (Drosophila melanogaster [2]; [5])	olfactory response index (Drosophila melanogaster [2]; [6])	olfactory response index (Drosophila melanogaster [2]; [7])	olfactory response index (Drosophila melanogaster [2]; [8])	olfactory response index (Drosophila melanogaster [2]; [9])	olfactory response index (Drosophila melanogaster [2]; [10])	olfactory response index (Drosophila melanogaster [2]; [11])	olfactory response index (Drosophila melanogaster [2]; [12])	olfactory response index (Drosophila melanogaster [2]; [20])	olfactory response index (Drosophila melanogaster [2]; [13])	olfactory response index (Drosophila melanogaster [2]; [14])	olfactory response index (Drosophila melanogaster [2]; [15])	olfactory response index (Drosophila melanogaster [2]; [16])	olfactory response index (Drosophila melanogaster [2]; [17])	olfactory response index (Drosophila melanogaster [2]; [18])	olfactory response index (Drosophila melanogaster [2]; [19])
C=C(C)[C@@H]1CC=C(C)C(=O)C1 [(R)-carvone]	0.627 ± 0.12	0.163 ± 0.067	0.206 ± 0.16	0.34 ± 0.1	0.499 ± 0.09	0.396 ± 0.16	0.158 ± 0.14	0.201 ± 0.076	0.207 ± 0.1	0.378 ± 0.18	0.24 ± 0.096	0.541 ± 0.14	0.422 ± 0.069	0.146 ± 0.12	0.472 ± 0.21	0.233 ± 0.12	0.306 ± 0.22	0.747 ± 0.074	0.712 ± 0.019	0.484 ± 0.18	0.5 ± 0.16	0.662 ± 0.12	0.532 ± 0.2	0.712 ± 0.2	0.616 ± 0.13	0.582 ± 0.15	0.685 ± 0.13	0.622 ± 0.14	0.684 ± 0.077	0.711 ± 0.059	0.535 ± 0.06	0.655 ± 0.11	0.708 ± 0.16	0.676 ± 0.022	0.615 ± 0.14
CC(C)=CCCC(C)=CC=O (mixture of isomers) [citral]	0.266 ± 0.06	0.226 ± 0.041	0.202 ± 0.06	0.17 ± 0.11	0.387 ± 0.092	0.0537 ± 0.02	0.186 ± 0.067	0.452 ± 0.042	0.215 ± 0.046	0.321 ± 0.11	0.166 ± 0.046	0.517 ± 0.0054	0.101 ± 0.099	0.292 ± 0.16	0.285 ± 0.083	0.0832 ± 0.075	0.226 ± 0.13	0.595 ± 0.02	0.674 ± 0.046	0.292 ± 0.12	0.474 ± 0.18	0.552 ± 0.055	0.195 ± 0.075	0.606 ± 0.034	0.639 ± 0.027	0.636 ± 0.17	0.642 ± 0.097	0.687 ± 0.15	0.409 ± 0.19	0.68 ± 0.086	0.479 ± 0.091	0.262 ± 0.091	0.536 ± 0.16	0.317 ± 0.01	0.66 ± 0.13
CC(C)=CCC/C(C)=C/CO [geraniol]	0.228 ± 0.033	0.136 ± 0.091	0.0872 ± 0.11	0.0901 ± 0.081	0.177 ± 0.1	0.188 ± 0.086	0.174 ± 0.038	0.175 ± 0.023	0.0811 ± 0.02	0.0917 ± 0.055	0.114 ± 0.049	0.441 ± 0.039	0.159 ± 0.025	0.183 ± 0.099	0.412 ± 0.13	0.141 ± 0.11	0.197 ± 0.18	0.71 ± 0.16	0.492 ± 0.12	0.371 ± 0.15	0.367 ± 0.018	0.605 ± 0.03	0.581 ± 0.099	0.295 ± 0.025	0.468 ± 0.18	0.406 ± 0.12	0.504 ± 0.032	0.591 ± 0.17	0.19 ± 0.12	0.565 ± 0.091	0.442 ± 0.07	0.414 ± 0.034	0.593 ± 0.061	0.35 ± 0.23	0.406 ± 0.18
CCOC(C)=O [ethyl acetate]	0.36 ± 0.22	0.266 ± 0.16	0.417 ± 0.15	0.176 ± 0.084	0.311 ± 0.18	0.0854 ± 0.099	0.17 ± 0.14	0.364 ± 0.31	0.236 ± 0.099	0.326 ± 0.14	0.181 ± 0.14	0.324 ± 0.23	0.21 ± 0.068	0.255 ± 0.11	0.352 ± 0.12	0.15 ± 0.14	0.227 ± 0.13	0.677 ± 0.11	0.639 ± 0.27	0.507 ± 0.12	0.669 ± 0.04	0.709 ± 0.13	0.486 ± 0.2	0.3 ± 0.1	0.559 ± 0.26	0.629 ± 0.015	0.61 ± 0.14	0.513 ± 0.31	0.561 ± 0.091	0.502 ± 0.25	0.471 ± 0.087	0.572 ± 0.0067	0.541 ± 0.13	0.2 ± 0.11	0.479 ± 0.06
CCc1cnccn1 [2-ethylpyrazine]	0.416 ± 0.069	0.118 ± 0.067	0.0666 ± 0.045	0.0894 ± 0.038	0.472 ± 0.092	0.194 ± 0.068	0.206 ± 0.11	0.247 ± 0.11	0.114 ± 0.085	0.0743 ± 0.059	0.144 ± 0.016	0.385 ± 0.17	0.221 ± 0.036	0.167 ± 0.082	0.342 ± 0.071	0.146 ± 0.061	0.319 ± 0.058	0.581 ± 0.074	0.524 ± 0.027	0.393 ± 0.2	0.435 ± 0.1	0.581 ± 0.0069	0.409 ± 0.078	0.497 ± 0.13	0.568 ± 0.16	0.304 ± 0.2	0.4 ± 0.14	0.256 ± 0.14	0.419 ± 0.22	0.638 ± 0.033	0.567 ± 0.092	0.522 ± 0.12	0.552 ± 0.076	0.159 ± 0.089	0.492 ± 0.14
CC(=O)c1ccccc1 [acetophenone]	0.629 ± 0.048	0.394 ± 0.035	0.26 ± 0.13	0.231 ± 0.17	0.419 ± 0.18	0.275 ± 0.14	0.265 ± 0.077	0.655 ± 0.15	0.332 ± 0.051	0.318 ± 0.13	0.578 ± 0.18	0.533 ± 0.14	0.745 ± 0.16	0.066 ± 0.075	0.242 ± 0.12	0.326 ± 0.023	0.657 ± 0.11	0.747 ± 0.024	0.69 ± 0.11	0.588 ± 0.13	0.67 ± 0.066	0.656 ± 0.078	0.503 ± 0.066	0.602 ± 0.057	0.801 ± 0.055	0.668 ± 0.1	0.629 ± 0.053	0.621 ± 0.061	0.562 ± 0.14	0.717 ± 0.05	0.45 ± 0.15	0.631 ± 0.082	0.69 ± 0.067	0.376 ± 0.15	0.489 ± 0.037
CC(=O)OCCC(C)C [isoamyl acetate]	0.156 ± 0.046	0.228 ± 0.095	0.362 ± 0.29	0.238 ± 0.1	0.237 ± 0.067	0.419 ± 0.15	0.373 ± 0.16	0.58 ± 0.23	0.192 ± 0.015	0.215 ± 0.071	0.173 ± 0.11	0.629 ± 0.17	0.339 ± 0.15	0.321 ± 0.13	0.343 ± 0.14	0.23 ± 0.083	0.348 ± 0.16	0.442 ± 0.16	0.707 ± 0.066	0.34 ± 0.095	0.625 ± 0.1	0.488 ± 0.25	0.665 ± 0.19	0.832 ± 0.067	0.497 ± 0.18	0.465 ± 0.13	0.583 ± 0.29	0.364 ± 0.2	0.471 ± 0.14	0.733 ± 0.07	0.594 ± 0.099	0.6 ± 0.054	0.702 ± 0.097	0.499 ± 0.14	0.659 ± 0.12
